Hits are enriched below; roughly 6.3% of the tested compounds scored in any of these assays.
tim10-1 inh: growth inhibitors of tim10-1 mutant yeast; inhibition, % at 20 µM; AID 463190; 2.2% of 330,000 active; S. cerevisiae tim10-1 ts strain growth, BacTiter-Glo, 24 h;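 active = inhibition of at least 40%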;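 also: mutant grown at 25 °C; 0% = DMSO wells with yeast and 100% = wells holding no yeast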
Mdm2-MdmX inh: disrupts the human Mdm2-MdmX interaction; O15151+Q00987; SaOS-2 split-luciferase Mdm2/MdmX complementation, luminescence; inhibition, % at 8 µM; 3% of 330,000 active;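 active = inhibition of at least 50% at 8 µM in the primary screen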
Target sequence (O15151 whole entry, looked up): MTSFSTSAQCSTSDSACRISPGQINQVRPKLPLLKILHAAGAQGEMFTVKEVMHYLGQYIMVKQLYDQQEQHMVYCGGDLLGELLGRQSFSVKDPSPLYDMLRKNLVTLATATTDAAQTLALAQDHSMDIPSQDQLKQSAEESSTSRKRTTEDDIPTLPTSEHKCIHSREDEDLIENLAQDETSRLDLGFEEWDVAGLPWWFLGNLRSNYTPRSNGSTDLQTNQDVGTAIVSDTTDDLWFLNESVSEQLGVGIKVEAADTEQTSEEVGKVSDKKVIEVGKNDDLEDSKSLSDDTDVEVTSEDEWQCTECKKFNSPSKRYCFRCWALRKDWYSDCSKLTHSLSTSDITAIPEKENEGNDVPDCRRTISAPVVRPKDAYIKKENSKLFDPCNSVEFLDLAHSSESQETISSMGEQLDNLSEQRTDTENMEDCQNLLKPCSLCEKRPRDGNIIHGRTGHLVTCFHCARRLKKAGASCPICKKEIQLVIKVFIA
Target sequence (Q00987 whole entry, looked up): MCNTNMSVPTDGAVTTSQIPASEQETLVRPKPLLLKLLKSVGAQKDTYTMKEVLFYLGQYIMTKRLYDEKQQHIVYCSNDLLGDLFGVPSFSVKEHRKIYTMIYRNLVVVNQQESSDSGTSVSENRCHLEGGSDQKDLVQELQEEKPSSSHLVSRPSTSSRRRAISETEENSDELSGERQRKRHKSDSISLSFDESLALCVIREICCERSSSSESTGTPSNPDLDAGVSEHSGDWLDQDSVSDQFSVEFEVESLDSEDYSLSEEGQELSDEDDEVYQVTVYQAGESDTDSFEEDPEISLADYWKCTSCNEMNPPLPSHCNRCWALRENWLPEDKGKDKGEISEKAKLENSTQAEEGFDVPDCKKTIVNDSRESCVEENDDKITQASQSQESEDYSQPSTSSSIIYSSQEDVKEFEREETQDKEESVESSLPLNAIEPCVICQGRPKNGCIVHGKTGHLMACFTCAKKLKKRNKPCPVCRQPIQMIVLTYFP
tim23-1 inh: growth inhibitors of tim23-1 mutant yeast; S. cerevisiae tim23-1 growth, BacTiter-Glo luminescence, 24 h; inhibition, % at 20 µM; 1.3% of 330,000 active;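 active = growth inhibition of the mutant yeast at or above 50%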;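 also: temperature-sensitive mutant grown at 25 °C; plate controls were DMSO-treated mutant yeast for no effect and medium wells lacking yeast for full effect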
MPTP block: permeability transition pore inhibition; 1.4% of 360,000 active; inhibition, % at 10 µM; AID 602449; isolated mouse mitochondria, Ca2+ swelling absorbance, 30 min;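 active = inhibition of 50% or more, scaled per plate between neutral and stimulator controls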;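 also: 0% = DMSO wells given calcium and 100% = 1 mM EGTA wells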
TIM10 inh: inhibits growth of TIM10 yeast strain; inhibition, % at 10 µM; AID 463195; 1.4% of 330,000 active; S. cerevisiae TIM10 strain growth, BacTiter-Glo luminescence, 24 h;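 active = inhibition of 40% or more at the single tested concentration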;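 also: wild-type TIM10 isogenic control strain grown at permissive 25 °C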
tim10-1 conf: confirmation of tim10-1 mutant yeast growth inhibitors. 56% of 7,400 active. inhibition, % at 20 µM. S. cerevisiae tim10-1 ts strain growth, BacTiter-Glo, 24 h. shares compounds with tim10-1 inh;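 active = inhibition of yeast growth at or above a set limit in either of two repeat tests at 20 µM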;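 also: tim10-1 mutant grown at permissive 25 °C to find synthetic lethal compounds; 0% = DMSO yeast wells and 100% = medium wells without yeast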
tim10 confirm: TIM10 yeast growth inhibition, confirmed | shares compounds with TIM10 inh | S. cerevisiae tim10 strain growth, BacTiter-Glo luminescence, 24 h | inhibition, % at 10 µM | 63% of 4,600 active | AID 463215;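 active = inhibition of yeast growth at or above a set limit in either of two replicates at 10 µM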;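 also: this counterscreen used the strain with wild-type TIM10; 0% = yeast with DMSO and 100% = medium wells lacking yeast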
tim23-1 conf: tim23-1 yeast growth inhibition, confirmed; shares compounds with tim23-1 inh; inhibition, % at 20 µM; 83% of 4,400 active; S. cerevisiae tim23-1 growth, BacTiter-Glo luminescence, 24 h;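 active = inhibition above about 39% in either of two replicate wells at 20 µM, limit read from the data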;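 also: temperature-sensitive tim23-1 mutant grown at 25 °C; 0% = DMSO wells with yeast and 100% = medium wells without yeast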
Mdm2 MdmX conf: human Mdm2/MdmX binding inhibition, confirmed | shares compounds with Mdm2-MdmX inh | luminescent assay | inhibition, % at 8 µM | 55% of 10,000 active; in the data active = inhibition above about 40%
Full FLuc ctr: full-length luciferase inhibition in Mdm2/MdmX counter-screen; 77% of 6,200 active; SaOS-2 full-length luciferase counterscreen, luminescence; inhibition, % at 8 µM; shares compounds with Mdm2-MdmX inh;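 active = mean inhibition at 8 µM reaching about 37%, which flags the compound as non-specific, limit read from the data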;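 also: p53-null SaOS-2 cells with luciferase driven by a doxycycline-inducible promoter; compound on cells about two nights before reading with doxycycline added after day one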
The depositor's hits bear a star.

`O=C(Nc1ccc2c(c1)CN(C(=O)Nc1ccc(F)cc1)CC2)c1ccccn1` gave MPTP block 3.
For COc1ccc(-c2ccc(OC)cc2)cc1 the results were tim10-1 inh 4, Mdm2-MdmX inh -9, tim23-1 inh 5, MPTP block 2 and TIM10 inh 2.
For COc1ccccc1C(=O)Nc1nc2ccccc2[nH]1 the results were tim10-1 inh 67*, Mdm2-MdmX inh 98*, tim23-1 inh 85*, MPTP block -1, TIM10 inh 68*, tim10-1 conf 66*, tim10 confirm 55*, tim23-1 conf 83*, Mdm2 MdmX conf 95* and Full FLuc ctr 6.
For CCc1nc2ccc(C(=O)N3CCN(S(=O)(=O)CC)CC3)cn2c1N(C)Cc1cccs1 the results were MPTP block -1.
`CN(C)c1cccc(C(=O)Nc2nc3ccccc3[nH]2)c1` gave tim10-1 inh -9, Mdm2-MdmX inh -74, tim23-1 inh -11, MPTP block 0 and TIM10 inh 15.
Screening Oc1ccccc1N=Cc1c(O)ccc2oc3c(c12)CCCC3 returned tim10-1 inh 47*, Mdm2-MdmX inh 52*, tim23-1 inh 52*, MPTP block 20, TIM10 inh 38, tim10-1 conf 55*, tim23-1 conf 73*, Mdm2 MdmX conf 44* and Full FLuc ctr 72*.
For CC(C)OC(=O)CSc1nc2cccnc2n1C1CCCCC1 the results were tim10-1 inh 40, Mdm2-MdmX inh -11, tim23-1 inh 14, MPTP block 0, TIM10 inh 10 and tim10-1 conf 15.
`O=C1NC(Cc2ccccc2)c2nc3ccccc3c(=O)n2-c2ccc(Cl)cc21` (stereo unspecified) gave tim10-1 inh 16, Mdm2-MdmX inh -11, tim23-1 inh 15 and TIM10 inh 6.
O=C(Nc1ccc2c(c1)OCO2)c1csc([C@@H]2O[C@H](CO)[C@H](O)[C@H](O)[C@H]2O)n1 was read as MPTP block -2.
`COc1cc(/C=C/C(=O)c2ccc([N+](=O)[O-])o2)ccc1O` gave tim10-1 inh 96*, Mdm2-MdmX inh 100*, tim23-1 inh 96*, MPTP block 8, TIM10 inh 97*, tim10-1 conf 97*, tim10 confirm 99*, tim23-1 conf 99*, Mdm2 MdmX conf 100* and Full FLuc ctr 1.
COc1ccc(C(C)=O)cc1CN1C(=O)C(C)ON=C1c1cccc(C(F)(F)F)c1 (stereo unspecified) was read as MPTP block -2.
Screening O=c1cc(-c2c(F)c(F)c(F)c(F)c2F)oc2c(F)c(F)c(F)c(F)c12 returned tim10-1 inh 42*, Mdm2-MdmX inh 100*, tim23-1 inh 31, TIM10 inh 54*, tim10-1 conf 46*, tim10 confirm 41*, Mdm2 MdmX conf 99* and Full FLuc ctr 1.
C/C(CC(C)(C)C1CCCCC1)=N\NC(N)=S was read as tim10-1 inh 69*, Mdm2-MdmX inh 56*, tim23-1 inh 78*, MPTP block 0, TIM10 inh 55*, tim10-1 conf 70*, tim10 confirm 73*, tim23-1 conf 64* and Mdm2 MdmX conf 6.
Screening C[C@@]12CCC=C[C@H]1[C@H](c1ccoc1)N(Cc1ccccc1)C2=O returned tim10-1 inh 29, Mdm2-MdmX inh 15, tim23-1 inh 32, MPTP block 0 and TIM10 inh 11.
Screening O=C1/C(=C/c2ccc([N+](=O)[O-])cc2)C=C(c2ccccc2)N1c1ccc(O)cc1 returned tim10-1 inh 41*, Mdm2-MdmX inh 61*, tim23-1 inh 1, MPTP block 7, TIM10 inh 18, tim10-1 conf 37*, Mdm2 MdmX conf 58* and Full FLuc ctr 52*.
`O=C(OCn1ncc(Cl)c(Cl)c1=O)c1ccc(F)cc1` gave tim10-1 inh 66*, Mdm2-MdmX inh 93*, tim23-1 inh 75*, TIM10 inh 59*, tim10-1 conf 61*, tim10 confirm 54*, tim23-1 conf 85*, Mdm2 MdmX conf 100* and Full FLuc ctr 50*.
`CCOc1ccccc1C1C(C(=O)OC)=C(N)OC2=C1C(=O)CCC2` (stereo unspecified) gave tim10-1 inh 24, Mdm2-MdmX inh -18, tim23-1 inh 28, MPTP block 2 and TIM10 inh 25.
Fc1ccc(NC(=S)Nc2ccccc2Cl)cc1 was read as tim10-1 inh 15, Mdm2-MdmX inh -4, tim23-1 inh 5, MPTP block 10 and TIM10 inh -3.
N/C(Cc1ccc([N+](=O)[O-])cc1)=N\OC(=O)C(c1ccccc1)c1ccccc1 was read as tim10-1 inh 72*, Mdm2-MdmX inh 70*, tim23-1 inh 44, MPTP block 3, TIM10 inh 50*, tim10-1 conf 73*, tim10 confirm 63*, Mdm2 MdmX conf 50* and Full FLuc ctr 79*.
CCN1C(=O)/C(=C\c2nc3ccccc3c(=O)n2-c2ccccc2)c2ccccc21 was read as tim10-1 inh 42*, Mdm2-MdmX inh 51*, tim23-1 inh 50, MPTP block 2, TIM10 inh 43*, tim10-1 conf 33*, tim10 confirm 18 and Mdm2 MdmX conf 33.
COc1ccc(/C=C2\SC(=S)N(CCCC(=O)Nc3cccc(C(=O)O)c3)C2=O)cc1OC was read as tim10-1 inh 7, Mdm2-MdmX inh 17, tim23-1 inh -2, MPTP block 0 and TIM10 inh 15.
Cc1csc2nc(O)c(C(=O)NC3CCCCC3)c(=O)n12 was read as tim10-1 inh 40*, Mdm2-MdmX inh 63*, tim23-1 inh 74*, MPTP block -1, TIM10 inh 14, tim10-1 conf 10, tim23-1 conf 56*, Mdm2 MdmX conf 66* and Full FLuc ctr 35.
`COC(=O)[C@]12CCCCC=C1N(Cc1ccc(Cl)cc1Cl)C(=O)[C@H](CC(=O)NCC1CCCCC1)C2` gave MPTP block 0.
For O=C1C=CC(=O)N1CCNc1ncc(C(F)(F)F)cc1Cl the results were tim10-1 inh 92*, Mdm2-MdmX inh 63*, tim23-1 inh 47, MPTP block 9, TIM10 inh 88*, tim10-1 conf 94*, tim10 confirm 98*, Mdm2 MdmX conf 68* and Full FLuc ctr 53*.
